About 2,000 (36%) of roughly 5,500 compounds were called active. Another 18% or so got no clear call; they are omitted. Cut-off read from the data, not from the text of the source: active = normalized growth mostly below about 0.91 (no sharp cut-off); inconclusive = no clear call, values can overlap the other calls; inactive = mostly above about 0.92. This is one part of the list.
Assay: chemical genetic growth profiling, strain panel (AID 1159580);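 note: tested at 20 µM; growth read once vehicle control cultures reached saturation at 30 °C; 1 = growth at the plate median or of vehicle wells; lower values mean less growth of the strain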
Conditions: growth OD

Measured: normalized growth

c1cncc(C2CCCCN2)c1 (configuration not stated)
inactive: S. cerevisiae deletion strains, locus YJR066W, strain TOR1, hits give low values 0.974 | S. cerevisiae deletion strains, locus YJR075W, strain HOC1, hits give low values 1.03 | S. cerevisiae deletion strains, locus YKL009W, strain mrt4, hits give low values 0.992 | S. cerevisiae deletion strains, locus YKL068W, hits give low values 1 | S. cerevisiae deletion strains, locus YKL085W, strain MDH1 (second series), hits give low values 0.998 | S. cerevisiae deletion strains, locus YKL085W, strain MDH1, hits give low values 0.998 | S. cerevisiae deletion strains, locus YKL160W, strain elf1, hits give low values 0.992 | S. cerevisiae deletion strains, locus YKL190W, strain CNB1, hits give low values 0.99 | S. cerevisiae deletion strains, locus YKR001C, strain vps1, hits give low values 0.986 | S. cerevisiae deletion strains, locus YKR026C, strain gcn3, hits give low values 0.996 | S. cerevisiae deletion strains, locus YKR091W, strain srl3, hits give low values 0.988 | S. cerevisiae deletion strains, locus YLL001W, strain dnm1, hits give low values 0.993 | S. cerevisiae deletion strains, locus YLL026W, hits give low values 0.996 | S. cerevisiae deletion strains, locus YLL041C, strain sdh2, hits give low values 0.991 | S. cerevisiae deletion strains, locus YLR027C, strain aat2, hits give low values 0.999 | S. cerevisiae deletion strains, locus YLR039C, strain RIC1, hits give low values 1.07 | S. cerevisiae deletion strains, locus YLR058C, strain SHM2, hits give low values 1.01 | S. cerevisiae deletion strains, locus YLR102C, strain apc9, hits give low values 1 | S. cerevisiae deletion strains, locus YLR113W, strain HOG1, hits give low values 0.997 | S. cerevisiae deletion strains, locus YLR221C, strain rsa3, hits give low values 0.991 | S. cerevisiae deletion strains, locus YLR258W, strain gsy2, hits give low values 1.02 | S. cerevisiae deletion strains, locus YLR262C, strain YPT6 (second series), hits give low values 0.986 | S. cerevisiae deletion strains, locus YLR262C, strain YPT6, hits give low values 1.06 | S. cerevisiae deletion strains, locus YLR268W, strain sec22, hits give low values 0.968 | S. cerevisiae deletion strains, locus YLR320W, strain mms22, hits give low values 0.981 | S. cerevisiae deletion strains, locus YLR330W, strain CHS5, hits give low values 1.03 | S. cerevisiae deletion strains, locus YLR342W, strain FKS1 (second series), hits give low values 1.02 | S. cerevisiae deletion strains, locus YLR342W, strain FKS1, hits give low values 0.986 | S. cerevisiae deletion strains, locus YLR357W, strain rsc2, hits give low values 0.959 | S. cerevisiae deletion strains, locus YLR370C, strain arc18, hits give low values 0.988 | S. cerevisiae deletion strains, locus YLR371W, strain rom2, hits give low values 0.985 | S. cerevisiae deletion strains, locus YLR384C, strain iki3, hits give low values 0.98 | S. cerevisiae deletion strains, locus YLR418C, strain cdc73, hits give low values 0.995 | S. cerevisiae deletion strains, locus YML016C, strain PPZ1, hits give low values 1.02 | S. cerevisiae deletion strains, locus YML032C, strain rad52, hits give low values 1.01 | S. cerevisiae deletion strains, locus YML120C, strain ndi1, hits give low values 0.998 | S. cerevisiae deletion strains, locus YML124C, strain tub3, hits give low values 0.998 | S. cerevisiae deletion strains, locus YMR058W, strain fet3, hits give low values 0.993 | S. cerevisiae deletion strains, locus YMR078C, strain ctf18, hits give low values 0.999 | S. cerevisiae deletion strains, locus YMR125W, strain sto1, hits give low values 0.981 | S. cerevisiae deletion strains, locus YMR129W, hits give low values 0.99 | S. cerevisiae deletion strains, locus YMR205C, strain PFK2, hits give low values 1.02 | S. cerevisiae deletion strains, locus YMR223W, strain ubp8, hits give low values 1.01 | S. cerevisiae deletion strains, locus YMR231W, strain pep5, hits give low values 0.981 | S. cerevisiae deletion strains, locus YMR307W, strain GAS1, hits give low values 1.11 | S. cerevisiae deletion strains, locus YNL067W, strain RPL9B, hits give low values 1.01 | S. cerevisiae deletion strains, locus YNL071W, strain lat1, hits give low values 0.998 | S. cerevisiae deletion strains, locus YNL153C, strain GIM3, hits give low values 1.02 | S. cerevisiae deletion strains, locus YNL183C, strain NPR1, hits give low values 0.965 | S. cerevisiae deletion strains, locus YNL209W, strain ssb2, hits give low values 0.991 | S. cerevisiae deletion strains, locus YNL233W, strain BNI4, hits give low values 1.03 | S. cerevisiae deletion strains, locus YNL248C, strain rpa49, hits give low values 0.987 | S. cerevisiae deletion strains, locus YNL250W, strain rad50, hits give low values 1.01 | S. cerevisiae deletion strains, locus YNL271C, strain bni1, hits give low values 0.996 | S. cerevisiae deletion strains, locus YNL298W, strain CLA4, hits give low values 0.988 | S. cerevisiae deletion strains, locus YNL307C, strain MCK1, hits give low values 0.997 | S. cerevisiae deletion strains, locus YNL322C, strain KRE1 (second series), hits give low values 0.985 | S. cerevisiae deletion strains, locus YNR049C, strain mso1, hits give low values 0.99 | S. cerevisiae deletion strains, locus YNR052C, strain pop2, hits give low values 0.995 | S. cerevisiae deletion strains, locus YOL012C, strain htz1 0.806 | S. cerevisiae deletion strains, locus YOL147C, strain pex11, hits give low values 0.991 | S. cerevisiae deletion strains, locus YOR001W, strain rrp6, hits give low values 0.994 | S. cerevisiae deletion strains, locus YOR061W, strain CKA2, hits give low values 1.01 | S. cerevisiae deletion strains, locus YOR069W, strain VPS5, hits give low values 0.993 | S. cerevisiae deletion strains, locus YOR070C, strain gyp1, hits give low values 0.978 | S. cerevisiae deletion strains, locus YOR080W, strain dia2, hits give low values 0.982 | S. cerevisiae deletion strains, locus YOR083W, strain WHI5, hits give low values 1 | S. cerevisiae deletion strains, locus YOR106W, strain vam3, hits give low values 0.997 | S. cerevisiae deletion strains, locus YOR136W, strain idh2, hits give low values 0.978 | S. cerevisiae deletion strains, locus YOR144C, strain elg1, hits give low values 0.996 | S. cerevisiae deletion strains, locus YOR184W, strain ser1, hits give low values 1 | S. cerevisiae deletion strains, locus YOR231W, strain MKK1, hits give low values 1 | S. cerevisiae deletion strains, locus YOR265W, strain rbl2, hits give low values 1.01 | S. cerevisiae deletion strains, locus YOR270C, strain vph1, hits give low values 1 | S. cerevisiae deletion strains, locus YOR290C, strain snf2, hits give low values 1 | S. cerevisiae deletion strains, locus YOR316C, strain cot1, hits give low values 0.998 | S. cerevisiae deletion strains, locus YPL051W, strain arl3, hits give low values 1.01 | S. cerevisiae deletion strains, locus YPL078C, strain atp4, hits give low values 0.994 | S. cerevisiae deletion strains, locus YPL106C, strain sse1, hits give low values 0.972 | S. cerevisiae deletion strains, locus YPL240C, strain hsp82, hits give low values 0.992 | S. cerevisiae deletion strains, locus YPL256C, strain CLN2, hits give low values 0.997 | S. cerevisiae deletion strains, locus YPR119W, strain clb2, hits give low values 0.989 | S. cerevisiae deletion strains, locus YPR141C, strain kar3, hits give low values 1 | S. cerevisiae deletion strains, locus YPR163C, strain tif3, hits give low values 0.99 | S. cerevisiae deletion strains, locus YPR167C, strain met16, hits give low values 0.999 | S. cerevisiae deletion strains, strain wtn01, hits give low values 0.957 | S. cerevisiae strains, strain wild type, hits give low values 1.01

Source: PubChem BioAssay AID1159580 (chemical genetic matrix, 2015)
